# Measured values: article PMC8384837, “Expanding the binding specificity for RNA recognition by a PUF domain”
# Key:
# Assay in all cases: yeast three-hybrid, YBZ-1, SC-Leu-His + 0.5 mM 3-AT, 4 days
# Conditions in all cases: tags: N-Gal4 AD-HA kept; label: inside an RPR1-promoter hybrid RNA with tandem MS2 sites; ssRNA
# PUM1 PUF domain R3-RCD = PUM1 PUF domain R3-RCD (Homo sapiens, UniProt Q14671 828-1176, C935R;R936C;Q939D)
# Outline: (§1)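 A centromeric plasmid in strain YBZ-1 co-expressed Pumilio-1 PUF domain libraries, randomized at the three base-contacting residues of each repeat, with matching RNA elements; the strain carries a LexA–MS2 coat fusion and a HIS3 reporter. After four days on SC-Leu (input) or SC-Leu-His + 0.5 mM 3-AT (selection), the repeat regions were PCR-amplified and Illumina-sequenced. The interaction score is the log change in variant frequency from input to selection, using log2 and a pseudocount of 1 where absent.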
# PUM1 PUF domain R3-VRS = PUM1 PUF domain R3-VRS (Homo sapiens, UniProt Q14671 828-1176, C935V;Q939S)
# Outline: as §1
# PUM1 PUF domain R1-GYK = PUM1 PUF domain R1-GYK (Homo sapiens, UniProt Q14671 828-1176, S863G;R864Y;Q867K)
# Outline: as §1
# PUM1 PUF domain R5-KRS = PUM1 PUF domain R5-KRS (Homo sapiens, UniProt Q14671 828-1176, C1007K;Q1011S)
# Outline: as §1
# PUM1 PUF domain R5-NVA = PUM1 PUF domain R5-NVA (Homo sapiens, UniProt Q14671 828-1176, C1007N;R1008V;Q1011A)
# Outline: as §1
# PUM1 PUF domain R6-IWK = target: T1, PUM1 PUF domain R6-IWK (Homo sapiens, UniProt Q14671 828-1176, N1043I;Y1044W;Q1047K)
# T1 sequence: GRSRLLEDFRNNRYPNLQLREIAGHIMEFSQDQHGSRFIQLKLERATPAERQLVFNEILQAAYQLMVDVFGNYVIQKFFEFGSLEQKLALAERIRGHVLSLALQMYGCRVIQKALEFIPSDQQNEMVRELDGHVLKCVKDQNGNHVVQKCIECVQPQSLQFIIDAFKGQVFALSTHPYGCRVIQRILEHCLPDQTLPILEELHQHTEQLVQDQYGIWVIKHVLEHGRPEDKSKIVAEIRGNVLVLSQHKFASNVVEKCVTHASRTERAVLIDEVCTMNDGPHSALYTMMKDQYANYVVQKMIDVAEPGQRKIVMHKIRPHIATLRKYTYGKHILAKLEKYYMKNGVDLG
# Outline: as §1
# PUM1 PUF domain R4-MFN = PUM1 PUF domain R4-MFN (Homo sapiens, UniProt Q14671 828-1176, N971M;H972F;Q975N)
# Outline: as §1
# PUM1 PUF domain R1-RLV = PUM1 PUF domain R1-RLV (Homo sapiens, UniProt Q14671 828-1176, S863R;R864L;Q867V)
# Outline: as §1
# PUM1 PUF domain R4-FNI = PUM1 PUF domain R4-FNI (Homo sapiens, UniProt Q14671 828-1176, N971F;H972N;Q975I)
# Outline: as §1
# PUM1 PUF domain R7-TVV = PUM1 PUF domain R7-TVV (Homo sapiens, UniProt Q14671 828-1176, S1079T;N1080V;E1083V)
# Outline: as §1
# Sequence of PUM1 PUF domain R5-KRS (Q14671 828-1176 C1007K/Q1011S): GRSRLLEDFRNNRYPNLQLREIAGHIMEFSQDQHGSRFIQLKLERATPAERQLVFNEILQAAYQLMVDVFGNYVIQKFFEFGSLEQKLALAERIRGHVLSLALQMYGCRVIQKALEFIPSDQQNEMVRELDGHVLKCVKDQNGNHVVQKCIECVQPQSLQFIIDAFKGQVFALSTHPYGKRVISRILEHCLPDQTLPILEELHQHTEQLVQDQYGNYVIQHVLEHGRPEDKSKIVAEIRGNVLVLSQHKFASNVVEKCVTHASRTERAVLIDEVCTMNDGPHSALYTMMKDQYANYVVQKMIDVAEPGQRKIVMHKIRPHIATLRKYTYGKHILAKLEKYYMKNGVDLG
sequence,measurement,setting,value
GGCUAGAACUAGUGGAUCCCCCGGCGCCCGGCGGCUCGAGCCCGGGUAAGUGUAAGUAGUCUGCAUGCCGCCGGGCGCCAUGCCUGCAGGUCGACUCUAGAAAACAUG,binding signal,PUM1 PUF domain R3-RCD,2.53 log2 enrichment (interaction score)
same,binding signal,PUM1 PUF domain R3-VRS,0.45 log2 enrichment (interaction score)
GGCUAGAACUAGUGGAUCCCCCGGCGCCCGGCGGCUCGAGCCCGGGUAAGUGUAAAUGGUCUGCAUGCCGCCGGGCGCCAUGCCUGCAGGUCGACUCUAGAAAACAUG,binding signal,PUM1 PUF domain R1-GYK,0.96 log2 enrichment (interaction score)
GGCUAGAACUAGUGGAUCCCCCGGCGCCCGGCGGCUCGAGCCCGGGUAAGUGUUAAUAGUCUGCAUGCCGCCGGGCGCCAUGCCUGCAGGUCGACUCUAGAAAACAUG,binding signal,PUM1 PUF domain R5-KRS,3.41 log2 enrichment (interaction score)
same,binding signal,PUM1 PUF domain R5-NVA,3.11 log2 enrichment (interaction score)
GGCUAGAACUAGUGGAUCCCCCGGCGCCCGGCGGCUCGAGCCCGGGUAAGUGAAAAUAGUCUGCAUGCCGCCGGGCGCCAUGCCUGCAGGUCGACUCUAGAAAACAUG,binding signal,PUM1 PUF domain R6-IWK,5.15 log2 enrichment (interaction score)
GGCUAGAACUAGUGGAUCCCCCGGCGCCCGGCGGCUCGAGCCCGGGUAAGUGUAAAUAGUCUGCAUGCCGCCGGGCGCCAUGCCUGCAGGUCGACUCUAGAAAACAUG,binding signal,PUM1 PUF domain R5-KRS,1.71 log2 enrichment (interaction score)
same,binding signal,PUM1 PUF domain R4-MFN,2.97 log2 enrichment (interaction score)
same,binding signal,PUM1 PUF domain R3-VRS,3.88 log2 enrichment (interaction score)
same,binding signal,PUM1 PUF domain R6-IWK,2.18 log2 enrichment (interaction score)
GGCUAGAACUAGUGGAUCCCCCGGCGCCCGGCGGCUCGAGCCCGGGUAAGUGUAAUUAGUCUGCAUGCCGCCGGGCGCCAUGCCUGCAGGUCGACUCUAGAAAACAUG,binding signal,PUM1 PUF domain R3-RCD,3.1 log2 enrichment (interaction score)
GGCUAGAACUAGUGGAUCCCCCGGCGCCCGGCGGCUCGAGCCCGGGUAAGUGUAAAUCGUCUGCAUGCCGCCGGGCGCCAUGCCUGCAGGUCGACUCUAGAAAACAUG,binding signal,PUM1 PUF domain R1-GYK,5.06 log2 enrichment (interaction score)
same,binding signal,PUM1 PUF domain R1-RLV,2.36 log2 enrichment (interaction score)
GGCUAGAACUAGUGGAUCCCCCGGCGCCCGGCGGCUCGAGCCCGGGUAAGUGUAAAUUGUCUGCAUGCCGCCGGGCGCCAUGCCUGCAGGUCGACUCUAGAAAACAUG,binding signal,PUM1 PUF domain R1-RLV,2.9 log2 enrichment (interaction score)
GGCUAGAACUAGUGGAUCCCCCGGCGCCCGGCGGCUCGAGCCCGGGUAAGUGUAUAUAGUCUGCAUGCCGCCGGGCGCCAUGCCUGCAGGUCGACUCUAGAAAACAUG,binding signal,PUM1 PUF domain R4-FNI,2.63 log2 enrichment (interaction score)
GGCUAGAACUAGUGGAUCCCCCGGCGCCCGGCGGCUCGAGCCCGGGUAAGUGUCAAUAGUCUGCAUGCCGCCGGGCGCCAUGCCUGCAGGUCGACUCUAGAAAACAUG,binding signal,PUM1 PUF domain R5-KRS,3.74 log2 enrichment (interaction score)
GGCUAGAACUAGUGGAUCCCCCGGCGCCCGGCGGCUCGAGCCCGGGUAAGUUUAAAUAGUCUGCAUGCCGCCGGGCGCCAUGCCUGCAGGUCGACUCUAGAAAACAUG,binding signal,PUM1 PUF domain R7-TVV,3.71 log2 enrichment (interaction score)
